Screening data as filed in PubChem BioAssay.
Only some compounds are listed: those with a hit (about 8.6% of all), similar ones and a draw of the others.
MARV entry inh: qHTS for Inhibitors of binding or entry into cells for Marburg Virus. Marburg virus pseudotype entry/binding inhibition, cell-based. Potency, µM (highest dose often 49.2 µM), inactives show at the top dose activity change, negative = inhibition, usual class: inhibitors. 18,000 compounds, 6.5% hits. AID 720532, 2013
Lassa entry: qHTS for Inhibitors of binding or entry into cells for Lassa Virus | Lassa virus pseudotyped entry inhibition, cell-based qHTS | Potency, µM (highest dose often 49.2 µM), for the others: top-dose activity change, negative = inhibition, usual class: inhibitors | 18,000 compounds, 4.1% hits
* = called active by the depositor; [ ] = dose if it differs, or a comment. The call rests on the fitted dose curve; tested in HEK293 cells. On the % scale 0 is the no-effect control and ±100 the full control effect; potency means the concentration at half of the fitted maximal effect.

How did O=C1c2ccccc2C(=O)N1CCCC[C@]12Cc3ccccc3[C@H](O1)c1c(c3ccccc3oc1=O)O2 do in these assays?
MARV entry inh: -29.2%[8.59 µM]; Lassa entry: -5.0%[8.59 µM]

How did COc1ccc(C2/C=C\CC(OCc3ccccc3)CC(=O)N2Cc2cccc(F)c2)cc1 (centres undefined) do in these assays?
MARV entry inh: -19.8%; Lassa entry: inconclusive

How did Oc1ccc(/C=C\c2cc(O)cc(O)c2)cc1 do in these assays?
MARV entry inh: 11.2µM*; Lassa entry: 10µM*

Results for COC(=O)C1=C(C(=O)OC)[C@@H]2Nc3ccccc3[C@@]23C[C@@H](C(=O)OC)N(C(=O)NCCBr)C3=N1 ?
MARV entry inh: 77.7%[8.59 µM]; Lassa entry: -10.6%[8.59 µM]

What do the screens show for `COCCN1C(=O)CC[C@@]23C1=NC(C(=O)OC)=C(C(=O)OC)[C@@H]2N(CC=C(C)C)c1ccccc13`?
MARV entry inh: -13.6%[8.59 µM]; Lassa entry: -9.2%[8.59 µM]

What do the screens show for `COC(=O)C1=C(C)N(Cc2ccccc2)C(=NCC(C)C)NC1c1cccc(C(F)(F)F)c1` (centres undefined)?
MARV entry inh: 9.1%[8.59 µM]

What do the screens show for `COc1cccc(CN2c3ccc(Br)cc3C(O)CS2(=O)=O)c1` (centres undefined)?
MARV entry inh: -14.2%; Lassa entry: -18.8%

Results for C=CCN1Cc2ccccc2Oc2ccc(Cl)cc2S1(=O)=O ?
MARV entry inh: 9.5%; Lassa entry: 42.1%

How did [O][C@H]1[C@@H](O)[C@@H](CO)O[C@@H](O[C@@H]2[C@@H]3OC[C@H]2O[C@H](O[C@@H]2[C@@H](O)[C@H](C[C@@H]4[C@@H]5OC[C@H]4O[CH][C@@H]5O)O[C@H](CO)[C@@H]2OS(=O)(=O)O)[C@@H]3OS(=O)(=O)O)[C@@H]1O do in these assays?
MARV entry inh: 11.2µM*; Lassa entry: -6.5%

Results for O=S(=O)(O)c1ccc2c(c1)-c1nc-2nc2[nH]c(nc3nc(nc4[nH]c(n1)c1ccc(S(=O)(=O)O)cc41)-c1ccc(S(=O)(=O)O)cc1-3)c1ccc(S(=O)(=O)O)cc21 ?
MARV entry inh: 1.26µM*; Lassa entry: inconclusive

Results for CC(=O)Nc1ccc(NC(=S)NC(=O)c2ccc(C(C)(C)C)cc2)cc1 ?
MARV entry inh: 7.08µM*; Lassa entry: 31.6µM*

Results for COc1cc(OC)c2ccc(=O)oc2c1C(CCN1CCOCC1)c1ccc(N(C)C)cc1 (centres undefined) ?
MARV entry inh: -11.1%; Lassa entry: 6.1%

Results for Cc1ccccc1-c1nc(NC2CCNCC2)c2ccccc2n1 ?
MARV entry inh: 8.91µM*; Lassa entry: 8.6%

Results for O=C1CC[C@]2(O)[C@H]3Cc4ccc(O)c5c4[C@@]2(CCN3CC2CC2)[C@@H]1O5 ?
MARV entry inh: 6.5%[17.8 µM]; Lassa entry: -14.0%[17.8 µM]

Results for COC(=O)C1=C(C)NC(C)=C(C(=O)OCCN2CCN(C(c3ccccc3)c3ccccc3)CC2)C1c1cccc([N+](=O)[O-])c1 (centres undefined) ?
MARV entry inh: 12.6µM*; Lassa entry: 22.4µM*

What do the screens show for `CCn1c(-c2nonc2N)nc2cnc(Oc3cccc(NC(=O)c4ccc(N(C)C)cc4)c3)cc21`?
MARV entry inh: 15.6%; Lassa entry: 18.2%

What do the screens show for `CN1CCC(Nc2ncc3ncnc(Nc4ccc(F)c(Cl)c4)c3n2)CC1`?
MARV entry inh: 10µM*; Lassa entry: -10.1%

What do the screens show for `C=C[C@@](C)(O)C1CC2C=CCOP(=O)(O2)O1` (some centres undefined)?
MARV entry inh: 88.9%; Lassa entry: -1.6%

Results for O[C@H]1CN(CC2CCCCC2)[C@@H](c2ccc(Cl)cc2)C[C@H]1n1cc(-c2ccc(F)cc2)nn1 ?
MARV entry inh: inconclusive; Lassa entry: -6.9%

How did O=C(/C=C/c1ccc(O)cc1)c1ccc(O)cc1O do in these assays?
MARV entry inh: 21.7%; Lassa entry: 8.8%

What do the screens show for `COC(=O)c1ccc(CN2C(=O)[C@]3(O[C@H](C)CC4=CCCC43)c3c(Br)cccc32)cc1` (some centres undefined)?
MARV entry inh: 5.0%[8.59 µM]; Lassa entry: -5.7%[8.59 µM]

Results for CCC(=O)O[C@H]1CC[C@H]2[C@@H]3CCc4cc(O)ccc4[C@H]3CC[C@]12C ?
MARV entry inh: -29.9%; Lassa entry: inconclusive

How did COC(=O)[C@]12CCC(C)(C)C[C@H]1[C@H]1C(=O)C=C3[C@@]4(C)C=C(C#N)C(=O)C(C)(C)[C@@H]4CC[C@@]3(C)[C@]1(C)CC2 do in these assays?
MARV entry inh: 3.16µM*; Lassa entry: 3.55µM*

What do the screens show for `CC(C)(C)n1nc(-c2ccc(Cl)cc2)c2c(N)ncnc21`?
MARV entry inh: 39.0%; Lassa entry: 6.0%

What do the screens show for `COc1cc(COc2cc(N)c(Cl)cc2C(=O)CCC2CCN(CCNS(C)(=O)=O)CC2)cc(OC)c1`?
MARV entry inh: 7.94µM*; Lassa entry: inconclusive

Results for CCOC(=O)[C@@]1([C@@H](NC(=O)OC)c2ccco2)CCCC1=O ?
MARV entry inh: -8.5%[8.59 µM]; Lassa entry: -4.2%[8.59 µM]

How did C[C@@H]1[C@H](O)[C@@H](C)/C=C/C=C\C=C\C=C\C=C\C=C\C=C\[C@H](O[C@@H]2O[C@H](C)[C@@H](O)[C@H](N)[C@@H]2O)C[C@@H]2O[C@](O)(C[C@@H](O)C[C@@H](O)[C@H](O)CC[C@@H](O)C[C@@H](O)CC(=O)O[C@H]1C)C[C@H](O)[C@H]2C(=O)O (stereo in doubt) do in these assays?
MARV entry inh: 18.3%; Lassa entry: -1.3%

How did C[C@@H]1CCC2[C@@H](C)[C@@H](O)O[C@@H]3O[C@@]4(C)CC[C@@H]1[C@@]23OO4 (some centres undefined) do in these assays?
MARV entry inh: 1.26µM*; Lassa entry: 0.631µM*

How did CCCC(=O)O[C@]1(C(=O)CO)CC[C@H]2[C@@H]3CCC4=CC(=O)CC[C@]4(C)[C@H]3[C@@H](O)C[C@@]21C do in these assays?
MARV entry inh: -4.9%; Lassa entry: -2.2%

How did COc1ccccc1-c1cc(NCc2cccnc2)ncn1 do in these assays?
MARV entry inh: 10.6%; Lassa entry: 9.3%

How did CCOC(=O)CN1C(=O)[C@@]2(CC(C)=CC[C@@H](COc3ccccc3)O2)c2ccccc21 do in these assays?
MARV entry inh: -19.5%[8.59 µM]

What do the screens show for `C=CCN1C(=O)CC[C@@]23C1=NC(C(=O)OC)=C(C(=O)OC)[C@@H]2N(CC#CC)c1ccccc13`?
MARV entry inh: -20.0%[8.59 µM]; Lassa entry: -6.9%[8.59 µM]

Results for COC(=O)CC1=CO[C@@H](O)[C@@H]2C(CO)=CC[C@@H]12 ?
MARV entry inh: 15.9%[8.59 µM]; Lassa entry: -10.7%[8.59 µM]

What do the screens show for `COc1cc(CC(C)N)c(OC)cc1Br` (centres undefined)?
MARV entry inh: 17.8µM*; Lassa entry: inconclusive

Results for OC1(c2ccc(Cl)cc2)CCN(Cc2c[nH]c3ccccc23)CC1 ?
MARV entry inh: 8.91µM*; Lassa entry: inconclusive

How did COc1cc2c(Nc3ccc(Br)cc3F)ncnc2cc1OCC1CCN(C)CC1 do in these assays?
MARV entry inh: 7.08µM*; Lassa entry: 22.4µM*

What do the screens show for `CC(C)(C)c1ccc(S(=O)(=O)/C=C\C#N)cc1`?
MARV entry inh: 15.8µM*; Lassa entry: 35.5µM*

What do the screens show for `COc1ccccc1N1CCNCC1`?
MARV entry inh: -7.7%; Lassa entry: 1.3%
